High-throughput results as filed in PubChem.
This excerpt belongs to a sample that is enriched for hits.
TDP1 cell noCPT = qHTS for Inhibitors of human tyrosyl-DNA phosphodiesterase 1 (TDP1): qHTS in cells in absence of CPT; hit rate 15% among 420,000; Potency, µM (doses to about 46.2 µM), without a hit: at the top dose activity change, negative = growth inhibition, hits mostly inhibitors; DT40 Tdp1-/- hTDP1 cells, no CPT, ATP luminescence, 48 h; also: potency is read from the fitted curve at half-maximal effect; nearly all actives have a fitted effect of over 55% in size
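Luminescent ATP content (CellTiter-Glo) served as the growth readout. Knockout chicken DT40 cells expressing human TDP1 were exposed to compounds without camptothecin for a minimum 48 hr at 37 °C.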
ALOX12 inh = inhibitors of human 12S-lipoxygenase ALOX12. Potency, µM (series often up to 108 µM), for the others: top-dose activity change, negative = inhibition, most hits filed as inhibitors. purified 12hLO, xylenol orange hydroperoxide absorbance. P18054. hit rate 1.1% among 580,000; also: potency is read from the fitted curve at half-maximal effect
Target sequence (P18054 whole entry, looked up): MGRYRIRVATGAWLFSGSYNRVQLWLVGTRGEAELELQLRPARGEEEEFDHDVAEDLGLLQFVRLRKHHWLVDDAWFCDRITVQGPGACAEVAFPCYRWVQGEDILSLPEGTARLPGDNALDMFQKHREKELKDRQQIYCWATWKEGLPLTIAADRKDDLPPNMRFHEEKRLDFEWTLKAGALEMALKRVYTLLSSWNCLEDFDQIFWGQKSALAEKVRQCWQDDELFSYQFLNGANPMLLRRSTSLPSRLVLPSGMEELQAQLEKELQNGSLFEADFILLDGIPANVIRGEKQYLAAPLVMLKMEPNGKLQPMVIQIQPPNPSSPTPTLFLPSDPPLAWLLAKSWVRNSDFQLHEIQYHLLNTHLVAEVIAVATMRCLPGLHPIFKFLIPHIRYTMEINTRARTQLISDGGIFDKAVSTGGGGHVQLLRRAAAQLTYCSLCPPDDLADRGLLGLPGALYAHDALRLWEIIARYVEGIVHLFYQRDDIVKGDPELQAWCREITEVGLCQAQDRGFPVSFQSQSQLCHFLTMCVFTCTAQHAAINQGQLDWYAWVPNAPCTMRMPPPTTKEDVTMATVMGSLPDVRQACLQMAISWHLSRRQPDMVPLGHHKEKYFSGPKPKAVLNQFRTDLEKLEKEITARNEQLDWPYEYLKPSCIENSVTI
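Purified human 12hLO at 150 nM in 25 mM Hepes, 0.01% Triton X-100, pH 7.0, preincubated 15 min at room temperature with compound. Reaction started with 40 uM arachidonic acid, 30 min at room temperature. Hydroperoxide measured by Fe-xylenol orange, 573/405 nm absorbance ratio.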
HT1080-NT tox = kills 2HG-producing HT-1080-NT fibrosarcoma cells. hit rate 1.6% among 360,000. HT-1080-NT fibrosarcoma viability, CellTiter-Glo ATP luminescence, 48 h. Potency, µM (top dose mostly 46.1 µM), for the others: top-dose activity, negative = less viability, usual class: cytotoxic;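 also: NT is the 2HG producing partner of a matched IDH1 knockdown line; potency is read from the fitted curve at half-maximal effect; 0% = DMSO-treated cells and -100% = media-only wells without cells; nearly all actives have a fitted effect of over 55% in size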
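Fibrosarcoma NT cells, 750 per well in 5% FBS RPMI, were exposed to compound for 48 hours. Viability: CellTiter-Glo luminescence.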
IL-1B inflam inh = inflammasome signaling inhibition, IL-1 beta readout; activity change, % at 57.5 µM; THP-1 LPS/ATP IL-1B secretion, AlphaLISA, 16 h; stronger effect = lower value; hit rate 4.7% among 360,000; in the data active = activity change below about -50%; inconclusive = mostly about -30% to -49%
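THP-1 cells pretreated 1 hr with compounds (up to 57.5 uM final), then stimulated with LPS (250 ng/mL final) plus ATP (1.25 mM final); secreted IL-1B measured by AlphaLISA after 16 hr, decreased signal indicating inhibition.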
HT1080 IDH1KD tx = toxicity to HT-1080 IDH1 knockdown cells (counter line); HT-1080 IDH1 knockdown viability, ATP luminescence, 48 h; hit rate 2% among 360,000; Potency, µM (titrated, usually from 46.1 µM), inactives show at the highest dose activity, negative = toxicity, most hits filed as cytotoxic;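 also: potency is read from the fitted curve at half-maximal effect; 0% = DMSO wells and -100% = cell-free medium wells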
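Using the IDH1-knockdown HT-1080 line run in the same batch and compound series as the NT line, viability after 48 h at 37 °C was determined by CellTiter-Glo luminescence and expressed as % activity.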
DT40 TDP1 CPT = DT40-hTDP1 cell growth loss with CPT; chicken DT40 Tdp1-/-;hTDP1 cells + 20 nM CPT, ATP luminescence, 48 h; Potency, µM (titrated, usually from 46.2 µM), for inactives: at the highest dose activity change, negative = growth inhibition, hits mostly inhibitors; hit rate 12% among 420,000; AID 686979; also: potency is read from the fitted curve at half-maximal effect; nearly all actives have a fitted effect of over 55% in size
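Cell growth measured by CellTiter-Glo luminescence after a minimum 48 h, 37 C compound exposure with 20 nM CPT in Tdp1-knockout DT40 cells stably expressing hTDP1, seeded 400/well; qHTS titration format.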
An asterisk follows results filed as active; ? = inconclusive; . = not tested or not shown; ! = a repeat was not active; [ ] = another dose, or the depositor's remark. Unless noted, calls follow the shape of the dose curve; as a rule, active = well fitted curve in the direction sought with a large enough effect; inconclusive = small, poorly fitted or top-dose-only effect, or another doubt; inactive = no such curve, though single readings can be large; an effect the other way counts as inactive or inconclusive. Unless noted, % is scaled to controls: 0 for no effect and ±100 for the full control effect.

SMILES	TDP1 cell noCPT	ALOX12 inh	HT1080-NT tox	IL-1B inflam inh	HT1080 IDH1KD tx	DT40 TDP1 CPT
COc1ccc(CN2CC[C@H]3C=CC[C@@H](C(=O)NCCc4ccccc4)[C@H]3C2=O)cc1OC	?	33.9%	18.8%	0.1	3.6%	14.1µM*
Cn1c2c(c(=O)[nH]c1=O)C(c1ccc(C(=O)O)cc1)C1=C(N2)c2ccccc2C1=O (centres undefined)	.	44.7µM*	.	.	.	.
CC1CCc2nn3ccn(CC(=O)Nc4ccc(F)cc4)c(=O)c3c2C1 (centres undefined)	.	-10.1%	.	.	.	.
CCCCc1ccc(-c2csc(/C(C#N)=C/c3ccc(-c4ccccc4)cc3)n2)cc1	.	5.8%	.	.	.	.
O=C(C[C@H]1C[C@H](C(=O)N2CCCCC2)[C@@]2(CCc3ccccc3)c3[nH]c4ccc(Cl)cc4c3CCN2C1=O)NCc1cccc(C(F)(F)F)c1	11.6µM*	?	7.7%	?	0.1%	13µM*
CC1(C)CC(=O)C2=C(C1)Nc1ccccc1NC2c1cccs1 (centres undefined)	-3.0%	5.6%	8.5%	0.5	25.5%	-1.2%
O=C(N/N=C/c1cc(Cl)cc([N+](=O)[O-])c1O)c1cccc(S(=O)(=O)N2CCOCC2)c1	?	?	16.4µM*	13.8	?	-18.7%
O=C(Nc1ccccc1C(=O)OCC(=O)c1c[nH]c2ccccc12)c1ccco1	?	-9.8%	?	-1.5	-6.2%	8.2µM*
Cc1ccc(-c2nnc3ccc(SCC(=O)c4ccccc4)nn23)cc1	14.1µM*	.	.	.	.	?
COc1ccc(CN(Cc2cccn2C)C(=O)c2cc3cc(OC)ccc3[nH]2)cc1	?	-22.9%	-12.1%	-80.8*	-10.0%	?
O=C(CC1C[C@H](C(=O)N2CCCCC2)[C@@]2(CCc3ccccc3)c3[nH]c4ccccc4c3CCN2C1=O)NCc1cccc(C(F)(F)F)c1 (some centres undefined)	16.4µM*	-7.6%	7.5%	?	5.5%	?
Cc1cc(C)nc(NC(=O)c2cc3ccccc3o2)n1	-8.8%	-6.1%	3.6%	-18.8	-5.4%	-13.5%
O=C1NC(=S)S/C1=C1\Sc2ccccc2N1CCCS(=O)(=O)O	-12.2%	-28.3%	16.6%	0.0	29.1%	0.3%
COc1ccccc1C(=O)N1CCCN(c2cc(-c3ccc(Br)cc3)[nH]n2)CC1	.	-9.6%	.	.	.	.
CCCCCCn1c(=O)n2n(c1=O)C[C@]1(OC(=O)Nc3cccs3)CN(S(=O)(=O)c3ccc(C)cc3)C[C@]1(O)C2	13µM*	35.5µM*	-18.3%	-51.4*	-19.7%	20.6µM*
Cc1cc(CNC(=O)C2CCCCn3nnnc32)c2[nH]c(-c3ccccc3)c(C)c2c1 (centres undefined)	.	5.5%	.	.	.	.
CCOCCCNC(=S)Nc1cc(OCC)c(NC(=O)c2ccco2)cc1OCC	-20.4%	0.0%	15.1%	8.4	3.0%	-1.6%
COc1ccc(OC)c(S(=O)(=O)Nc2ccc(C(C)=O)cc2)c1	17.8µM*	5.7%	-1.2%	14.0	?	11.2µM*
O=C(NC(=S)Nc1ccc(N2CCCCC2)cc1)c1ccc2c(c1)OCCO2	16.4µM*	?	-0.4%	0.0	?	?
CCN(CC)C(=O)N1CCN(C)CC1	?	3.8%	17.1%	-12.5	17.1%	1.01µM*!
O=C1CSc2ccc(C(=O)NOCc3ccccc3)cc2N1	.	-15.5%	.	.	.	.
CN(C)C(=O)c1nc(-c2ccc(F)cc2)c2cnccn12	.	-2.7%[176 µM]	.	.	.	.
COc1ccc(S(=O)(=O)c2c(N)n(Cc3ccco3)c3nc4ccccc4nc23)cc1	-86.3%	0.4%	-13.6%	-6.0	-22.5%	18.4µM*
COc1ccc(C(=O)Nc2cc(OC)c(Cl)cc2Cl)cc1	23.1µM*	-39.0%	-18.0%	9.9	-4.4%	2.5%
